# Molecular target: Torsin-1A (Homo sapiens) (UniProt O14656)
# Assay: torsin A mutant lysate binding on microarrays – cell lysate, small-molecule microarray, COS7 lysate, 635/667 nm fluorescence, primary screen (AID 1150);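 further: score pools 667 nm emission and signal to noise measuring lysate protein binding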
# Details: COS7 hTOR1A mutant lysate, 635 nm fluorescence, higher = more signal
# Chain of Torsin-1A (Homo sapiens) (O14656 whole entry, looked up): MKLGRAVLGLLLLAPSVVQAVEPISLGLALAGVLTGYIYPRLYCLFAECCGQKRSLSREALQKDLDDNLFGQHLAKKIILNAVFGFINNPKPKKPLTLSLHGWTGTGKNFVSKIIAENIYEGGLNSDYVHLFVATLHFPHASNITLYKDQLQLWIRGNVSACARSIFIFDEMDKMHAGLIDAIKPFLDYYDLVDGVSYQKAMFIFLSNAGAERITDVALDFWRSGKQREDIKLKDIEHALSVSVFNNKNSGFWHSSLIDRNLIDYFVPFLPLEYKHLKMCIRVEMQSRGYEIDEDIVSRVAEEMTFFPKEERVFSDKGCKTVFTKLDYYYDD
row,Structure (SMILES),composite z-score
1,CC(C)(C)N1C(=O)[C@H]2[C@H]3[C@H](O)[C@H](O)CC(=NOCc4ccccc4)[C@@H]3CC[C@H]2C1=O,0.119
2,O=C1[C@H]2[C@H]3[C@H](O)[C@H](O)CC(=NOC[C@@H](O)COCc4ccco4)[C@H]3CC[C@H]2C(=O)N1c1cccc(Oc2ccccc2)c1,0.948
3,CC(C)=CCCC(C)=CCON=C1C[C@@H](O)[C@@H](O)[C@@H]2[C@@H]3C(=O)N(C[C@@H]4CCCO4)C(=O)[C@@H]3CC[C@@H]12,2.01
4,Cc1ccc(S(=O)(=O)N[C@@H]2COC(=O)[C@H](C)COC(=O)CC=C[C@H]2C)cc1,0.615
5,CCc1cc2c(nc1CC)CCN(CCC(C)=NO[C@@H](C)c1cc(-c3c(C)cc(C)cc3C)no1)C2,0.0048
6,CC(=O)OC[C@H]1O[C@@H](ON=C(C)CCN2CCc3nc(-c4ccccc4)c(-c4ccccc4)cc3C2)[C@H](OC(C)=O)[C@@H](OC(C)=O)[C@@H]1OC(C)=O,0.257
7,Cc1ccc(S[C@]2(C(=O)NCC(F)(F)F)CC(=O)N(Cc3ccccc3Cl)[C@@H]2c2ccc(CO)cc2I)cc1,0.288
8,CO[C@@H]1COC(=O)CC=C[C@@H](C)COC(=O)[C@H](COCc2ccccc2)NC(=O)CC=C[C@H]1C,2.51
9,O[C@@H](Cc1ccccc1)[C@H]1C2C=CCCC(c3ccccc3)=C2CN1Cc1cccc(Cl)c1 (stereo partly drawn),0.144
10,CC(=O)OC[C@H]1O[C@H](CCON=C[C@@H](C)[C@H](OCc2ccccc2)C(C)C)C=C[C@@H]1OC(C)=O,0.284
11,CC1(C)OCC(C(O)C2=CCCCC2=O)CO1 (stereo not drawn),0.803
12,CO[C@@H]1COC(=O)CC=C[C@@H](C)[C@@H]2C=C[C@H](O)[C@@H](COC(=O)[C@H](C)NC(=O)CC=C[C@H]1C)O2,1.81
13,CCCCCN1CC=CC23O[C@@H]4C=CCOC(=O)[C@@H]4[C@H]2C(=O)N(CCCCCCO)[C@@H]3C1=O (stereo partly drawn),-0.966
14,COCCCNC(=O)[C@@]1(C)c2ccccc2C(=O)N(Cc2ccc(OC(F)(F)F)cc2)[C@H]1c1ccc(CO)cc1,-0.17
15,CC(C)[C@@H](OCc1ccccc1)[C@H](C)C=NO[C@H](C)c1cn([C@H](CO)Cc2ccccc2)nn1,1.15
16,c1ccc(C2NCCc3c2[nH]c2ccccc32)cc1 (stereo not drawn),0.462
17,O=C1NC(=O)C2C1C=CC(C(O)Cc1ccccc1)N2Nc1ccccn1 (stereo not drawn),0.933
18,CCOC(=O)[C@H](Cc1ccccc1)NC(=O)CCC1CC(OC(=O)NCCc2ccc(F)cc2)CC2(CCCC(COC(=O)NCC(c3ccccc3)c3ccccc3)O2)O1 (stereo partly drawn),0.656
19,COCCOC(=O)N1C(=O)[C@@]2(c3cc(C#Cc4ccc(OC)cc4)ccc31)[C@H](C(=O)N1CCN(c3ncccn3)CC1)[C@H]1C(=O)O[C@H](c3ccccc3)[C@H](c3ccccc3)N1[C@@H]2c1ccc(OCCO)cc1,0.33
20,CC(=O)OC[C@H]1O[C@@H](ON=C[C@@H](C)[C@H](OCc2ccccc2)C(C)C)[C@H](OC(C)=O)[C@@H](OC(C)=O)[C@@H]1OC(C)=O,0.958
21,COC(=O)CC=C[C@@H](C)[C@@H](C=NO[C@H](C)c1cn([C@@H]2COC[C@H]2O)nn1)OC,0.863
22,CC(CCN1CCc2nc(-c3ccccc3)c(-c3ccccc3)cc2C1)=NOC(C)CN1CCCCc2nc(C)c(C)cc21 (stereo not drawn),0.278
23,CC(=O)OC[C@H]1O[C@H](C#CCCCc2ccccc2)C=C[C@@H]1OC(C)=O,0.0804
24,CCOc1ccc(N2C(=O)/C(=C/C=C/c3ccccc3OC)S(=O)(=O)C2c2cccc([N+](=O)[O-])c2)cc1 (stereo not drawn),0.184
25,COC(=O)[C@@H]1N=C(c2ccc(OCCCO)cc2)O[C@@H]1c1ccccc1N=[N+]=[N-],0.51
26,CCN1C(=O)[C@H]2[C@H]3[C@H](O)[C@H](O)CC(=NOC(C)CN4CCCCc5nc(C)c(C)cc54)[C@@H]3CC[C@H]2C1=O (stereo partly drawn),0.769
27,CC(C)(C)OC(=O)CC[C@]1(C(N)=O)COC(c2ccc(OCCCO)cc2)=N1,0.493

# Tested on: Sonic hedgehog protein (Shh)
# Assay: Sonic hedgehog microarray binding compounds – biochemical, small-molecule microarray, 635/667 nm fluorescence, primary screen (AID 1151);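 further: Shh protein binding to compounds spotted on small-molecule microarray slides; score combines spot fluorescence intensity with signal-to-noise across triplicate slides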
# Details: 635 nm fluorescence, higher = more signal
row,Structure (SMILES),composite z-score
1,NCCCCCNC(=O)[C@@H]1C[C@@H]2C(=O)N3CCC[C@H]3C(=O)N2[C@@H]1c1cccc(OCCO)c1,0.696
2,C=CC[C@]1(C(=O)NCc2ccccc2)N=C(c2ccc(OCCCO)cc2)O[C@H]1c1ccccc1,-0.872
3,COCCOC(=O)N1C(=O)[C@@]2(c3cc(C#CCNC(N)=O)ccc31)[C@H](c1ccc(O)cc1)N1[C@H](c3ccccc3)[C@H](c3ccccc3)OC(=O)[C@H]1[C@@H]2C(=O)N1CCCCCCC1,1.65
4,O=C1[C@H]2[C@H]3[C@H](O)[C@H](O)CC(=NO[C@@H]4O[C@H](CO)[C@@H](O)[C@H](O)[C@H]4O)[C@@H]3CC[C@H]2C(=O)N1Cc1ccc2c(c1)OCO2,0.666
5,O=C1[C@H]2[C@H]3[C@H](O)[C@H](O)CC(=NOCc4ccccc4)[C@@H]3CC[C@H]2C(=O)N1C1CCCCC1,-0.317
6,O=C1[C@H]2[C@H]3[C@H](O)[C@H](O)CC(=NO[C@@H]4O[C@H](CO)[C@@H](O)[C@H](O)[C@H]4O)[C@H]3CC[C@H]2C(=O)N1Cc1ccc2c(c1)OCO2,-0.928
7,O=C(NN=C1C[C@@H](O)[C@@H](O)[C@@H]2[C@@H]3C(=O)N(c4cccc(Oc5ccccc5)c4)C(=O)[C@@H]3CC[C@H]12)OCc1ccccc1,-0.689
8,CC(C)CON=C1C[C@@H](O)[C@@H](O)[C@@H]2[C@@H]3C(=O)N([C@@H](C)c4ccccc4)C(=O)[C@@H]3CC[C@H]12,1.58
9,CC(=O)O[C@H]1C2=C(C(=O)[C@@H]3O[C@@H]31)[C@H]1C(C)O[C@@H]2[C@@]23C(=O)[C@@H]4O[C@@H]4[C@@H](O)C2=CO[C@H](C)[C@@H]13 (stereo partly drawn),0.283
10,CC(C)(C)N1C(=O)[C@H]2[C@H]3[C@H](O)[C@H](O)CC(=NOCc4ccccc4)[C@@H]3CC[C@H]2C1=O,1.26
11,O=C1[C@H]2[C@H]3[C@H](O)[C@H](O)CC(=NOC[C@@H](O)COCc4ccco4)[C@H]3CC[C@H]2C(=O)N1c1cccc(Oc2ccccc2)c1,-0.621
12,CC(C)=CCCC(C)=CCON=C1C[C@@H](O)[C@@H](O)[C@@H]2[C@@H]3C(=O)N(C[C@@H]4CCCO4)C(=O)[C@@H]3CC[C@@H]12,1.73
13,Cc1ccc(S(=O)(=O)N[C@@H]2COC(=O)[C@H](C)COC(=O)CC=C[C@H]2C)cc1,1.91
14,CCc1cc2c(nc1CC)CCN(CCC(C)=NO[C@@H](C)c1cc(-c3c(C)cc(C)cc3C)no1)C2,0.134
15,CC(=O)OC[C@H]1O[C@@H](ON=C(C)CCN2CCc3nc(-c4ccccc4)c(-c4ccccc4)cc3C2)[C@H](OC(C)=O)[C@@H](OC(C)=O)[C@@H]1OC(C)=O,1.12
16,Cc1ccc(S[C@]2(C(=O)NCC(F)(F)F)CC(=O)N(Cc3ccccc3Cl)[C@@H]2c2ccc(CO)cc2I)cc1,-0.155
17,CO[C@@H]1COC(=O)CC=C[C@@H](C)COC(=O)[C@H](COCc2ccccc2)NC(=O)CC=C[C@H]1C,1.77
18,O[C@@H](Cc1ccccc1)[C@H]1C2C=CCCC(c3ccccc3)=C2CN1Cc1cccc(Cl)c1 (stereo partly drawn),0.733

row,Structure (SMILES),composite z-score
1,CC(=O)OC[C@H]1O[C@H](CCON=C[C@@H](C)[C@H](OCc2ccccc2)C(C)C)C=C[C@@H]1OC(C)=O,0.372
2,CC1(C)OCC(C(O)C2=CCCCC2=O)CO1 (stereo not drawn),1.5
3,CO[C@@H]1COC(=O)CC=C[C@@H](C)[C@@H]2C=C[C@H](O)[C@@H](COC(=O)[C@H](C)NC(=O)CC=C[C@H]1C)O2,2.13
4,CCCCCN1CC=CC23O[C@@H]4C=CCOC(=O)[C@@H]4[C@H]2C(=O)N(CCCCCCO)[C@@H]3C1=O (stereo partly drawn),-0.837
5,COCCCNC(=O)[C@@]1(C)c2ccccc2C(=O)N(Cc2ccc(OC(F)(F)F)cc2)[C@H]1c1ccc(CO)cc1,-0.32
6,CC(C)[C@@H](OCc1ccccc1)[C@H](C)C=NO[C@H](C)c1cn([C@H](CO)Cc2ccccc2)nn1,0.29
7,c1ccc(C2NCCc3c2[nH]c2ccccc32)cc1 (stereo not drawn),-0.12
8,O=C1NC(=O)C2C1C=CC(C(O)Cc1ccccc1)N2Nc1ccccn1 (stereo not drawn),0.141
9,CCOC(=O)[C@H](Cc1ccccc1)NC(=O)CCC1CC(OC(=O)NCCc2ccc(F)cc2)CC2(CCCC(COC(=O)NCC(c3ccccc3)c3ccccc3)O2)O1 (stereo partly drawn),0.719
10,COCCOC(=O)N1C(=O)[C@@]2(c3cc(C#Cc4ccc(OC)cc4)ccc31)[C@H](C(=O)N1CCN(c3ncccn3)CC1)[C@H]1C(=O)O[C@H](c3ccccc3)[C@H](c3ccccc3)N1[C@@H]2c1ccc(OCCO)cc1,1
11,CC(=O)OC[C@H]1O[C@@H](ON=C[C@@H](C)[C@H](OCc2ccccc2)C(C)C)[C@H](OC(C)=O)[C@@H](OC(C)=O)[C@@H]1OC(C)=O,-0.925
12,COC(=O)CC=C[C@@H](C)[C@@H](C=NO[C@H](C)c1cn([C@@H]2COC[C@H]2O)nn1)OC,0.76
13,CC(CCN1CCc2nc(-c3ccccc3)c(-c3ccccc3)cc2C1)=NOC(C)CN1CCCCc2nc(C)c(C)cc21 (stereo not drawn),0.569
14,CC(=O)OC[C@H]1O[C@H](C#CCCCc2ccccc2)C=C[C@@H]1OC(C)=O,1.19
15,CCOc1ccc(N2C(=O)/C(=C/C=C/c3ccccc3OC)S(=O)(=O)C2c2cccc([N+](=O)[O-])c2)cc1 (stereo not drawn),0.37
16,COC(=O)[C@@H]1N=C(c2ccc(OCCCO)cc2)O[C@@H]1c1ccccc1N=[N+]=[N-],-0.0259
17,CCN1C(=O)[C@H]2[C@H]3[C@H](O)[C@H](O)CC(=NOC(C)CN4CCCCc5nc(C)c(C)cc54)[C@@H]3CC[C@H]2C1=O (stereo partly drawn),0.809
18,CC(C)(C)OC(=O)CC[C@]1(C(N)=O)COC(c2ccc(OCCCO)cc2)=N1,-0.769

# From PubChem BioAssay
